Results on nine molecules are retold here after the supplement of paper PMC13380429.

Unmarked numbers belong to inactive results.

The experiment deals with Vero E6 infected with SARS-CoV-2. In words: SARS-CoV-2 infection rate relative to infected DMSO; higher = more infection, active = 60 or less. The conditions noted are these: 24 h.
For `CSCC[C@H](NC(=O)[C@H](CC(C)C)NC(=O)[C@@H](Cc1c[nH]c2ccccc12)NC(=O)[C@H](Cc1ccccc1)N(C)C(=O)[C@@H](Cc1c[nH]c2ccccc12)NC(=O)[C@@H](N)CCCNC(=N)N)C(N)=O` [antagonist-g] (10 µM), the SARS-CoV-2 infection rate is 114%.

For `O=C1c2ccccc2S(=O)(=O)N1CCCCN1CCN(c2ncccn2)CC1` [ipsapirone] (10 µM), the SARS-CoV-2 infection rate is 102%.

Take `CC(C)(O)[C@@H]1[C@H]2OC(=O)[C@@H]1[C@]1(O)C[C@H]3O[C@]34C(=O)O[C@H]2[C@]14C` [picrotin] (10 µM): the SARS-CoV-2 infection rate was 111%.

On to `O=C(c1ccc(Nc2nccc(-c3cc4ccccc4s3)n2)cc1)N1CCC(N2CCCC2)CC1` (0.833333 µM), for which the SARS-CoV-2 infection rate was 56% (active).

`CC1=NN(c2ccccc2)C(=O)C1` [edaravone] (10 µM): the SARS-CoV-2 infection rate is 101%.

Regarding `CC(C)[C@@H](C(=O)Nc1nccs1)c1ccc(Cl)cc1` (10 µM), the SARS-CoV-2 infection rate is 98.5%.

Regarding `O=c1c2ccccc2[se]n1-c1ccccc1` [Ebselen] (10 µM), the SARS-CoV-2 infection rate was 84.5%.

With `CC[C@@]1(O)C(=O)OCc2c1cc1n(c2=O)Cc2c-1nc1cc(F)c(C)c3c1c2[C@@H](N)CC3` [exatecan-mesylate] (0.833333 µM), the SARS-CoV-2 infection rate was 110%.

For the molecule `c1ccc2c(c1)sc1ccccc12` [dibenzothiophene] (10 µM), the SARS-CoV-2 infection rate was 105%.
